The values that follow come from the supplement of paper PMC10732440.

± gives the standard deviation of the averaged measurements.

One test concerns Caenorhabditis elegans N2 infected with Nematocida parisii ERTm1. The experiment in a line: progeny production relative to DMSO uninfected control; higher = more progeny despite microsporidia infection (inhibition of infection with low host toxicity). The conditions noted are these: infection time 6 days; 40 µM. Put shortly: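 Progeny production is reported as a percentage of spore-free vehicle wells and averaged across replicates. It was measured after bleach-synchronised wild-type C. elegans L1 larvae (100 per well) spent 6 days shaking at 21°C in K-medium with E. coli OP50, 15,000 N. parisii spores/μL and compound at 100 μM or 40 μM in 1% DMSO. Counting used Rose Bengal staining, flatbed scanning and WorMachine, and each compound and dose was tested three times.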
Compound `NC(=O)c1cnccn1` yielded a progeny production of 6.68 ± 7.5%.
For `Cc1ccccc1NC(=O)Nc1cccc([N+](=O)[O-])c1`, the progeny production worked out at 4.55 ± 2.1%.
For the compound `O=c1cc(OCc2ccccc2)ccn1Cc1ccccc1`, the progeny production was determined as 5.55 ± 1.6%.
For `Cc1ccc(NC(=O)c2cc(Cl)ccc2O)cc1`, the progeny production was 8.65 ± 5.8%.
On the same count and under the same terms, the same measure for `Cc1cc(C)n2nc(C(=O)NS(=O)(=O)c3c(C)cccc3OC(F)(F)F)nc2n1`: 9.33 ± 0.97%.
As to `COc1ccc(NC(=O)c2cc3ccccn3n2)cc1`, the progeny production was 9 ± 5.7%.
The same measure, in the same setting: the figure for `CC[C@@]1(O)C(=O)OCc2c1cc1n(c2=O)Cc2cc3c(CN(C)C)c(O)ccc3nc2-1` is 7.48 ± 1.6%; for `Cc1ccc(Oc2ccccc2-c2csc(N=C3NCCCN3)n2)c(C)c1` it is 4.22 ± 1.2%.
`Oc1ccc(NCc2ccccc2OCc2ccccc2)cc1` returned a progeny production of 5.72 ± 3.1%.
As to `CO[C@@]1(NC(=O)Cc2cccs2)C(=O)N2C(C(=O)O)=C(COC(N)=O)CS[C@@H]21`, the progeny production came to 8.96 ± 2.4%.
On to `CN(O)C(=O)c1cc2c(CN3CCC[C@H]3C(N)=O)cn(Cc3ccc(F)cc3)c2cn1`, for which the progeny production came out at 3.84 ± 1.6%.
The same measure, in the same setting: the figure for `CC(N)C12CC3CC(CC(C3)C1)C2` (stereo not given) is 3.85 ± 0.59%.
For `NC(=S)N/N=C/c1ncccc1N`, the progeny production amounted to 8.43 ± 4.5%.
`CC[C@@H]1C(=O)OC[C@@H]1Cc1cncn1C` returned a progeny production of 4.59 ± 1.7%.
As to `Nc1nc(C(F)(F)F)cc2c1[nH]c(=O)n2Cc1ccccc1`, the progeny production is 2.69 ± 0.61%.
`CONC(=N)c1ccc(-c2ccc(-c3ccc(C(=N)NOC)cc3)o2)cc1` came in with a progeny production of 5.44 ± 1.7%.
`O=C(/C=C/n1cnc(-c2cc(C(F)(F)F)cc(C(F)(F)F)c2)n1)NNc1cnccn1` came in with a progeny production of 7.43 ± 4%.
Compound `Nc1nc(F)nc2c1ncn2[C@H]1O[C@@H](CO)[C@H](O)[C@@H]1O` displayed a progeny production of 2.33 ± 1%.
For `CCc1ccccc1OCCN1CCCCCC1`, the progeny production came to 7.17 ± 1.6%.
As to `CCc1nc2ccccn2c1C(=O)NCc1ccccc1`, the progeny production was found to be 6.11 ± 1.7%.
For the compound `Nc1nnnn1CCOc1c2[nH]c3ccc(Cl)cc3c2cc2c1[nH]c1ccc(Cl)cc12`, the progeny production was 5.74 ± 5.8%.
Compound `C=C(C)n1c(=O)n(Cc2ccccc2C)c2ccccc21` gave a progeny production of 6.26 ± 0.83%.
The same measure, in the same setting: the same measure for `NC(=O)C(c1ccccc1)(c1ccccc1)[C@H]1CCCN(CCc2ccc3c(c2)CCO3)C1`: 7.34 ± 0.47%; for `CCc1cc(CCC(=O)Nc2ccccc2O)c(O)nc1C`: 4.5 ± 1.7%; for `Cc1cc(C)n(O)c(=O)c1`: 1.95 ± 0.44%.
Still for that read-out and setting: the figure for `Cc1nc(N(C)C(=O)Cc2ccc(-c3ccccn3)cc2)sc1S(N)(=O)=O` is 3.86 ± 0.4%; for `O=C1c2cccc3cccc(c23)C(=O)N1CC1CO1` (stereo not given) it is 7.39 ± 4.7%; for `Cc1nc2ccc(Cl)cc2c(-c2ccccc2)c1CC(=O)O` it is 6.84 ± 5.6%.
`COc1ccc(NC(=O)CC2Sc3ncnn3C2=O)cc1` (stereo not given) registered a progeny production of 8.48 ± 3.4%.
As to `CCc1cc(CCCOc2c(C)cc(-c3noc(C(F)(F)F)n3)cc2C)on1`, the progeny production turned out to be 5.28 ± 4%.
As for `CN(Cc1ccc(C(C)(C)C)cc1)Cc1cccc2ccccc12`, the progeny production was found to be 5.41 ± 2%.
Same read-out and setting: the figure for `C[C@H]1COc2c(N3CCN(C)CC3)c(F)cc3c(=O)c(C(=O)O)cn1c23` is 5.38 ± 2.2%; for `C=C(C)[C@@H]1CC[C@]2(C(=O)O)CC[C@]3(C)[C@H](CC[C@@H]4[C@@]5(C)CC[C@H](O)C(C)(C)[C@@H]5CC[C@]43C)[C@@H]12` it is 6.56 ± 0.21%; for `OB1OCc2c1ccc(Cl)c2F` it is 4.06 ± 1%.
`CC(C)/N=c1\cc2n(-c3ccc(Cl)cc3)c3ccccc3nc-2cc1Nc1ccc(Cl)cc1` gave a progeny production of 5.08 ± 1.9%.
Consider `C[C@@H]1O[C@@H]1P(=O)(O)O`, for which the progeny production was 4.36 ± 0.35%.
In the case of `CC(C)(C)c1cc(CCC(=O)N2CCC2)cc(C(C)(C)C)c1O`, the progeny production is 5.76 ± 2.7%.
Still for that read-out and setting: the figure for `Clc1ccc(Cn2c(CN3CCCC3)nc3ccccc32)cc1` is 3.41 ± 1.9%; for `Cc1cc(CCCOc2c(C)cc(-c3noc(C(F)(F)F)n3)cc2C)on1` it is 1.93 ± 0.29%; for `CC[C@H](CO)Nc1nc(NCc2ccccc2)c2ncn(C(C)C)c2n1` it is 4.15 ± 1.7%.

The test is the same for the next values; noted with them: infection time 6 days; 100 µM.
Consider `NC(=O)c1cnccn1`, for which the progeny production is 6.97 ± 1.1%.
Compound `Cc1ccccc1NC(=O)Nc1cccc([N+](=O)[O-])c1` showed a progeny production of 13.8 ± 4.8%.
For `O=c1cc(OCc2ccccc2)ccn1Cc1ccccc1`, the progeny production amounted to 13.9 ± 13%.
`Cc1ccc(NC(=O)c2cc(Cl)ccc2O)cc1` had a progeny production of 8.35 ± 5.3%.
Still for that read-out and setting: the figure for `Cc1cc(C)n2nc(C(=O)NS(=O)(=O)c3c(C)cccc3OC(F)(F)F)nc2n1` is 5.89 ± 3.9%; for `COc1ccc(NC(=O)c2cc3ccccn3n2)cc1` it is 13.6 ± 6%.
Same read-out and setting: the same measure for `CC[C@@]1(O)C(=O)OCc2c1cc1n(c2=O)Cc2cc3c(CN(C)C)c(O)ccc3nc2-1`: 10 ± 2.5%.
Take `Cc1ccc(Oc2ccccc2-c2csc(N=C3NCCCN3)n2)c(C)c1`: the progeny production is 14.8 ± 12%.
On the same count and under the same terms, the same measure for `Oc1ccc(NCc2ccccc2OCc2ccccc2)cc1`: 8.25 ± 6.3%.
The compound `CO[C@@]1(NC(=O)Cc2cccs2)C(=O)N2C(C(=O)O)=C(COC(N)=O)CS[C@@H]21` gave a progeny production of 7.7 ± 7.8%.
For the compound `CN(O)C(=O)c1cc2c(CN3CCC[C@H]3C(N)=O)cn(Cc3ccc(F)cc3)c2cn1`, the progeny production was determined as 11.1 ± 4.5%.
In the case of `CC(N)C12CC3CC(CC(C3)C1)C2` (stereo not given), the progeny production came to 6.21 ± 1.8%.
The compound `NC(=S)N/N=C/c1ncccc1N` displayed a progeny production of 18.8 ± 12%.
On to `CC[C@@H]1C(=O)OC[C@@H]1Cc1cncn1C`, for which the progeny production stood at 11.8 ± 11%.
In turn, `Nc1nc(C(F)(F)F)cc2c1[nH]c(=O)n2Cc1ccccc1` showed a progeny production of 17.2 ± 1.5%.
Take `CONC(=N)c1ccc(-c2ccc(-c3ccc(C(=N)NOC)cc3)o2)cc1`: the progeny production came to 14.6 ± 6%.
With `O=C(/C=C/n1cnc(-c2cc(C(F)(F)F)cc(C(F)(F)F)c2)n1)NNc1cnccn1`, the progeny production amounted to 14.1 ± 2.6%.
The compound `Nc1nc(F)nc2c1ncn2[C@H]1O[C@@H](CO)[C@H](O)[C@@H]1O` displayed a progeny production of 4.1 ± 1.2%.
Same read-out and setting: the figure for `CCc1ccccc1OCCN1CCCCCC1` is 20.2 ± 6%.
Take `CCc1nc2ccccn2c1C(=O)NCc1ccccc1`: the progeny production was 12.8 ± 11%.
On to `Nc1nnnn1CCOc1c2[nH]c3ccc(Cl)cc3c2cc2c1[nH]c1ccc(Cl)cc12`, for which the progeny production amounted to 8.85 ± 7.7%.
`C=C(C)n1c(=O)n(Cc2ccccc2C)c2ccccc21` came in with a progeny production of 14.5 ± 10%.
On to `NC(=O)C(c1ccccc1)(c1ccccc1)[C@H]1CCCN(CCc2ccc3c(c2)CCO3)C1`, for which the progeny production was 15.2 ± 18%.
With `CCc1cc(CCC(=O)Nc2ccccc2O)c(O)nc1C`, the progeny production came to 9.45 ± 3.1%.
`Cc1cc(C)n(O)c(=O)c1`: the progeny production worked out at 14.8 ± 8.8%.
In the case of `Cc1nc(N(C)C(=O)Cc2ccc(-c3ccccn3)cc2)sc1S(N)(=O)=O`, the progeny production was determined as 12.9 ± 8.8%.
Consider `O=C1c2cccc3cccc(c23)C(=O)N1CC1CO1` (stereo not given), for which the progeny production amounted to 44.9 ± 30%.
For the compound `Cc1nc2ccc(Cl)cc2c(-c2ccccc2)c1CC(=O)O`, the progeny production came to 13.8 ± 12%.
The same measure, in the same setting: the figure for `COc1ccc(NC(=O)CC2Sc3ncnn3C2=O)cc1` (stereo not given) is 14.8 ± 8.1%; for `CCc1cc(CCCOc2c(C)cc(-c3noc(C(F)(F)F)n3)cc2C)on1` it is 12.5 ± 14%.
For `CN(Cc1ccc(C(C)(C)C)cc1)Cc1cccc2ccccc12`, the progeny production is 17 ± 17%.
Same read-out and setting: the same measure for `C[C@H]1COc2c(N3CCN(C)CC3)c(F)cc3c(=O)c(C(=O)O)cn1c23`: 12.8 ± 9.1%; for `C=C(C)[C@@H]1CC[C@]2(C(=O)O)CC[C@]3(C)[C@H](CC[C@@H]4[C@@]5(C)CC[C@H](O)C(C)(C)[C@@H]5CC[C@]43C)[C@@H]12`: 9.57 ± 2%; for `OB1OCc2c1ccc(Cl)c2F`: 18.5 ± 12%.
Regarding `CC(C)/N=c1\cc2n(-c3ccc(Cl)cc3)c3ccccc3nc-2cc1Nc1ccc(Cl)cc1`, the progeny production came to 9.5 ± 7.2%.
Same read-out and setting: the figure for `C[C@@H]1O[C@@H]1P(=O)(O)O` is 15.3 ± 13%.
Turning to `CC(C)(C)c1cc(CCC(=O)N2CCC2)cc(C(C)(C)C)c1O`, the progeny production amounted to 14.4 ± 8.6%.
The same measure, in the same setting: the figure for `Clc1ccc(Cn2c(CN3CCCC3)nc3ccccc32)cc1` is 6.88 ± 1.8%; for `Cc1cc(CCCOc2c(C)cc(-c3noc(C(F)(F)F)n3)cc2C)on1` it is 15.4 ± 3.2%.
The same measure, in the same setting: the same measure for `CC[C@H](CO)Nc1nc(NCc2ccccc2)c2ncn(C(C)C)c2n1`: 13.5 ± 9.8%.
